Reference: PubChem BioAssay (NCATS)
“And” between values parts separate entries of the source, which are not always exact repeats. Identical values can stand only once. Inconclusive results are not listed. Where a structure was tested more than once in an assay, its records may differ in their call. The source made the active and inactive calls. Calls follow the shape of the dose curve; as a rule, active = well fitted curve in the direction sought with a large enough effect; inconclusive = small, poorly fitted or top-dose-only effect, or another doubt; inactive = no such curve, though single readings can be large; an effect the other way counts as inactive or inconclusive.

Tests used:
[1] = test system: CRL-7250; assay: Cytotoxic Profiling of Annotated Libraries Using Quantitative High-Throughput Screening (AID 1296008); conditions: Five cell lines viability, CellTiter-Glo ATP luminescence, 48-72 h; max response: hits give low values; also: nearly all actives have a fitted effect of over 60% in size; also: potency is read from the fitted curve at half-maximal effect; as to max response: % is scaled to controls: 0 for no effect and ±100 for the full control effect
Procedure, shortened: (§1)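 Compounds were pin-transferred onto cells and incubated 48 or 72 hr at 37 degree Celsius, 95% humidity. CellTiter-Glo was added, plates sat 10 min at room temperature, then ATP-coupled luminescence was imaged as the viability read-out.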

[2] = test system: HaCat; assay: as above; conditions: Five cell lines viability, CellTiter-Glo ATP luminescence, 48-72 h; max response: hits give low values
Procedure, shortened: as §1

[3] = test system: KB-3-1; assay: as above; conditions: Five cell lines viability, CellTiter-Glo ATP luminescence, 48-72 h; max response: hits give low values
Procedure, shortened: as §1

[4] = test system: NIH3T3; assay: as above; conditions: Five cell lines viability, CellTiter-Glo ATP luminescence, 48-72 h; max response: hits give low values
Procedure, shortened: as §1

[5] = test system: HACAT; assay: qHTS assay to identify novel small-molecules to repurpose for Merkel cell carcinoma treatment (AID 1296009); conditions: MCC and control cell lines, CellTiter-Glo viability, 72 h; at 44.8 µM (top of the series) unless noted; also: nearly all actives have a fitted effect of over 60% in size
Procedure, shortened: (§2)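 Cells exposed to NPC (8-point) and MIPE (11-point) compound dilutions for 72 hr at 37 degree celsius; viability read by CellTiter-Glo luminescence, normalized to no-cell and DMSO in-plate controls.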

[6] = test system: MCC-13; assay: as above; conditions: MCC and control cell lines, CellTiter-Glo viability, 72 h; series mostly up to 46 µM
Procedure, shortened: as §2

[7] = test system: MCC-26; assay: as above; conditions: MCC and control cell lines, CellTiter-Glo viability, 72 h; series mostly up to 46 µM
Procedure, shortened: as §2

[8] = test system: MKL-2; assay: as above; conditions: MCC and control cell lines, CellTiter-Glo viability, 72 h; series mostly up to 46 µM
Procedure, shortened: as §2

[9] = test system: UISO; assay: as above; conditions: MCC and control cell lines, CellTiter-Glo viability, 72 h; series mostly up to 46 µM
Procedure, shortened: as §2

[10] = test system: MKL-1; assay: as above; conditions: MCC and control cell lines, CellTiter-Glo viability, 72 h; series mostly up to 46 µM
Procedure, shortened: as §2

[11] = test system: NIH3T3; assay: as above; conditions: MCC and control cell lines, CellTiter-Glo viability, 72 h; series mostly up to 44.8 µM
Procedure, shortened: as §2

[12] = test system: C33A; assay: Primary qHTS to identify gynecologic anti-cancer compounds using libraries of approved drugs and bioactive compounds (AID 1345084); conditions: Gynecologic cancer cell panel viability, ATPlite luminescence, 48 h; series mostly up to 57.5 µM; also: % is scaled to controls: 0 for no effect and ±100 for the full control effect; nearly all actives have a fitted effect of over 55% in size
Procedure, shortened: (§3)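 Five-concentration response, 48 h; readout is ATP-driven luciferase luminescence.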

[13] = test system: CAOV3; assay: as above; conditions: Gynecologic cancer cell panel viability, ATPlite luminescence, 48 h; series mostly up to 57.5 µM
Procedure, shortened: as §3

[14] = test system: CASKI; assay: as above; conditions: Gynecologic cancer cell panel viability, ATPlite luminescence, 48 h; series mostly up to 57.5 µM
Procedure, shortened: as §3

[15] = test system: WaGa; assay: qHTS assay to identify novel small-molecules to repurpose for Merkel cell carcinoma treatment (AID 1296009); conditions: MCC and control cell lines, CellTiter-Glo viability, 72 h; series mostly up to 46 µM; also: nearly all actives have a fitted effect of over 60% in size
Procedure, shortened: as §2

[16] = test system: HEK293T; assay: as above; conditions: MCC and control cell lines, CellTiter-Glo viability, 72 h; at 44.8 µM (top of the series) unless noted
Procedure, shortened: as §2

[17] = test system: TAB113; assay: qHTS profiling for inhibitors of Plasmodium falciparum proliferation (AID 504749);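 also: 0% = DMSO vehicle and full inhibition = artemisinin control; nearly all actives have a fitted effect of over 60% in size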; conditions: P. falciparum in erythrocytes, SYBR Green DNA, 72 h; series mostly up to 28.7 µM
Procedure, shortened: (§4)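 P. falciparum-infected erythrocytes (0.3% parasitemia, 2.5% hematocrit final) were exposed to compounds for 72 h at 37 C in 5% CO2, then lysed with SYBR Green buffer overnight at room temperature; parasite DNA fluorescence was normalized to artemisinin and DMSO controls.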

[18] = test system: TAB165; assay: as above; conditions: P. falciparum in erythrocytes, SYBR Green DNA, 72 h; series mostly up to 28.7 µM
Procedure, shortened: as §4

[19] = test system: W2; assay: as above; conditions: P. falciparum in erythrocytes, SYBR Green DNA, 72 h; series mostly up to 28.7 µM
Procedure, shortened: as §4

Cc1ccc(S(=O)(=O)OCC(=O)Nc2ccc(C(=O)O)c(O)c2)cc1
inactive: max response [1] -2.75% | outcome [2] | outcome [3] | max response [4] -0.735% | outcome [5] | Potency [6] | Potency [7] | Potency [8] | Potency [9]

COc1ccc2c(c1)c(C1=C(c3c[nH]c4ccccc34)C(=O)NC1=O)cn2CCCN(C)C
inactive: outcome [1] | outcome [2] | max response [3] -14.8% | max response [4] 4.3% | outcome [5] | Potency [6] | Potency [7]

CCC(c1ccc(O)cc1)C(CC)c1ccc(O)cc1 (stereo not drawn)
inactive: outcome [1] | outcome [2] | max response [3] 9.65% | outcome [4] | outcome [5] | Potency [6] | Potency [7] | Potency [10] | Potency [8] | Potency [11] | Potency [9]

O=C(CO)N1CCC(c2[nH]nc(-c3ccc(Cl)cc3)c2-c2ccncn2)CC1
inactive: max response [1] 0.635% and -7.11% | max response [2] -4.95% | max response [3] 6.51% | outcome [3] | Potency [6] | Potency [7] | Potency [10] | Potency [8] | Potency [12] | Potency [13] | Potency [14]

C[C@@H](NC(=O)c1ncnc(N)c1Cl)c1ncc(C(=O)Nc2cc(C(F)(F)F)c(Cl)cn2)s1
inactive: max response [1] -9.83% | outcome [2] | outcome [3] | max response [4] -5.83% and 1.58% | outcome [5] | Potency [6] | Potency [7] | Potency [10] | Potency [8] | Potency [9] | Potency [15] | Potency [12] | Potency [13] | Potency [14]

CCCCC(C=O)NC(=O)C(CC(C)C)NC(=O)OCc1ccccc1 (stereo not drawn)
inactive: max response [1] -8.38% | outcome [2] | max response [3] -12% | max response [4] -21.8% | outcome [5] | Potency [6] | Potency [7] | Potency [10] | Potency [8] | Potency [9] | Potency [15]

N#CC(c1ccnc(NCCc2cccnc2)n1)c1nc2ccccc2s1 (stereo not drawn)
inactive: max response [1] -3.29% | outcome [2] | max response [3] 8.21% | max response [4] -3.33% | outcome [5] | Potency [6] | Potency [7] | Potency [10] | Potency [8] | Potency [9]

COc1cc2ncnc(Nc3cc(Br)c(O)c(Br)c3)c2cc1OC
inactive: max response [1] -9.02% and 1.18% | max response [2] -28.8% | outcome [3] | max response [4] -4.77% | outcome [4] | outcome [16] | Potency [6] | Potency [7] | Potency [10] | Potency [11] | Potency [15] | Potency [12] | Potency [13] | Potency [14]

CN1CCC(COc2cnc(-c3cccc(Cn4nc(-c5cccc(C#N)c5)ccc4=O)c3)nc2)CC1
inactive: outcome [1] | outcome [2] | max response [3] -7.63% | max response [4] -5.81% | outcome [5] | outcome [16] | Potency [6] | Potency [7] | Potency [9] | Potency [15] | Potency [12] | Potency [14]
active: Potency [4] 16.4 µM

CCC[C@H](N[C@@H](C)C(=O)N1[C@@H]2CCCC[C@H]2C[C@H]1C(=O)O)C(=O)OCC
inactive: max response [1] 2.7% | outcome [2] | max response [3] -1.21% | max response [4] -10.8% | outcome [5] | Potency [6] | Potency [7] | Potency [10] | Potency [8] | Potency [9] | Potency [15]

COc1ccnc(CS(=O)c2nc3ccc(OC(F)F)cc3[nH]2)c1OC (stereo not drawn)
inactive: Potency [17] | Potency [18] | Potency [19] | max response [1] 3.58% | max response [2] -12.5% | outcome [2] | max response [3] -0.194% and 5.88% | max response [4] -24% | outcome [4] | outcome [5] | outcome [16] | Potency [6] | Potency [7] | Potency [10] | Potency [11] | Potency [9] | Potency [15] | Potency [12] | Potency [13] | Potency [14]

Cc1cc2c(cc1C1(c3ccc(C(=O)O)cn3)CC1)C(C)(C)CCC2(C)C
inactive: outcome [1] | max response [2] -17.6% | max response [3] 4.32% | outcome [3] | outcome [4] | Potency [6] | Potency [7] | Potency [10] | Potency [8] | Potency [11] | Potency [9] | Potency [15] | Potency [12] | Potency [13]

CO[C@@H]1C(N(C)C(=O)c2ccccc2)C[C@H]2O[C@]1(C)n1c3ccccc3c3c4c(c5c6ccccc6n2c5c31)C(=O)NC4=O (stereo partly drawn)
active: Potency [1] 6.62 µM | Potency [2] 9.35 µM | Potency [3] 10.5 µM
